The text below walks through data of PubChem BioAssay (EPA / NIEHS).

Experiment [1] has as its target Estrogen receptor (Homo sapiens) (UniProt P03372). The experiment is described as follows: NVS_NR_hER: NovaScreen (NVS) Nuclear Receptor Binding Assay for human Estrogen Receptor (ER) (AID 2283348). An outline of the steps:
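MCF7-derived receptor extract, radiolabelled ligand, competitive displacement. Read: scintillation counts at 18 h. DMSO = negative control/baseline. Primary 25 uM duplicate; follow-up concentration–response.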

Experiment [2] shares this target. Kind of experiment: OT_ER_ERaERa_1440: Odyssey Thera (OT) 24-hour HEK293T Protein-Complementation Assay for Estrogen Receptor-alpha/-alpha Homodimer (AID 2283349).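 Also: hits raise fluorescence above DMSO for agonists and antagonists alike.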 An outline of the steps: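 Cells (HEK293T) carrying the fragment-tagged ERα LBD (aa 310-547) pair are treated with chemical for 24 hours. Nuclear and/or cytoplasmic fluorescence is then quantified on a laser scanning cytometer. Activity is scored as signal gain against DMSO.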

The target is the same in experiment [3]. The experiment is described as follows: OT_ER_ERaERa_0480: Odyssey Thera (OT) 8-hour HEK293T Protein-Complementation Assay for Estrogen Receptor-alpha/-alpha Homodimer (AID 2283351).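 Also: rise in fluorescence from reassembled reporter fragments on ERα LBD homodimer in nucleus or whole cell.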 An outline of the steps: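 Cells were treated for 8 hours, then imaged on a laser scanning plate cytometer. Complementation of reporter fragments fused to the human ERα ligand-binding domain (residues 310-547) in HEK293T gave fluorescence, and gain of signal over vehicle was fitted.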

In experiment [4] the target is Estrogen receptor (Homo sapiens) + Estrogen receptor beta (Homo sapiens) (UniProt P03372+Q92731). The experiment is described as follows: OT_ER_ERaERb_0480: Odyssey Thera (OT) 8-hour HEK293T Protein-Complementation Assay for Estrogen Receptor-alpha/-beta Heterodimer (AID 2283352). An outline of the steps: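 Increase in mean fluorescence intensity, measured by laser scanning plate cytometry, reported ER-alpha/ER-beta LBD complementation in HEK293T cells after 8 h chemical exposure. DMSO served as baseline; basal signal is low, punctate and cytoplasmic.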

Records with an inconclusive call do not appear. Calls of active or inactive are those of the source. The calls were made as follows: active = hit-call score of the fitted dose curve at least 0.9, where 1 is the maximum; inconclusive = response in the unintended direction; inactive = score below 0.9.

Chain of Estrogen receptor (Homo sapiens) + Estrogen receptor beta (Homo sapiens) (P03372 whole entry, looked up, the tested form may be a part): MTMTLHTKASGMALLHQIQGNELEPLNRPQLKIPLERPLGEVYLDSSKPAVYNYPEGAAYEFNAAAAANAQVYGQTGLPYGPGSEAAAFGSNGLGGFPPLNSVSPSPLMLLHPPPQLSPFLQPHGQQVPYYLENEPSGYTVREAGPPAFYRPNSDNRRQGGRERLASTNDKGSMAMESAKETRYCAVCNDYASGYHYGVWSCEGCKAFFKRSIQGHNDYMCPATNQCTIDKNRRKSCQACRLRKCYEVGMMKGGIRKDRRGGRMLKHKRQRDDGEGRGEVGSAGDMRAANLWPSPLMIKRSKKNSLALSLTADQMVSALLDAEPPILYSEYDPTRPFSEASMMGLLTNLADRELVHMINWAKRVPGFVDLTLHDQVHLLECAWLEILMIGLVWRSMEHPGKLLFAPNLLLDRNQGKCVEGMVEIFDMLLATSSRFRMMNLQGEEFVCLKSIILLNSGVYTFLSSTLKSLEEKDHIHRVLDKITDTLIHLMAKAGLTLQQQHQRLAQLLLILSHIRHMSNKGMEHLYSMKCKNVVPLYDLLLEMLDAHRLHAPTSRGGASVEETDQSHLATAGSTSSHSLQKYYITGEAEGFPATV
Chain of Estrogen receptor (Homo sapiens) + Estrogen receptor beta (Homo sapiens) (Q92731 whole entry, looked up, the tested form may be a part): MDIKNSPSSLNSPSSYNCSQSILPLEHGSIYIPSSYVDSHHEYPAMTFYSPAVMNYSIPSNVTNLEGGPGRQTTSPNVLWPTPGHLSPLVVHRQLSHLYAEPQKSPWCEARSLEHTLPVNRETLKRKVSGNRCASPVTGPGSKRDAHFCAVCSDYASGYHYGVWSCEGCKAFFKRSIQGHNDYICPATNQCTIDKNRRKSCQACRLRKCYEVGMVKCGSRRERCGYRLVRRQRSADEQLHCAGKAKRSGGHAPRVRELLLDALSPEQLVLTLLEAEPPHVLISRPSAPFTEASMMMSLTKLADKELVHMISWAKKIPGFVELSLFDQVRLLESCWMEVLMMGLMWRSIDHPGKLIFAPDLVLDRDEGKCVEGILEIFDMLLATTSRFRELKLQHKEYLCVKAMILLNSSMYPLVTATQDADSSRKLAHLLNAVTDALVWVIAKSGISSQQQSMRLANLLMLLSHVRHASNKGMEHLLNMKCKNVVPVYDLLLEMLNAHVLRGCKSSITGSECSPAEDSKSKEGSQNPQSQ
Chain of Estrogen receptor (Homo sapiens) (P03372 whole entry, looked up): as the sequence (P03372 whole entry, looked up, the tested form may be a part) above

In the case of `CCCC(CCC)C(=O)O`, the compound was classed as inactive in experiment [1] and in experiment [2].
Consider `c1ccc2cc3ccccc3cc2c1`, for which the result in experiment [2], in experiment [3] and in experiment [4] was inactive.
As for `CC(C)c1nnc2ccc(-c3ocnc3-c3cc(F)ccc3F)cn12`, the call in experiment [2], in experiment [3] and in experiment [4] was inactive.
With `CNC(C)=O`, the compound was classed as inactive in experiment [2] and in experiment [4].
Regarding `O=C1CN(N=Cc2ccc([N+](=O)[O-])o2)C(=O)N1`, the result in experiment [2] and in experiment [3] was inactive.
In the case of `CCCCOC(=O)c1ccccc1`, the outcome in experiment [2] was inactive.
For `O=C(NO)C1(NS(=O)(=O)c2ccc(Oc3ccc(F)cc3)cc2)CCOCC1`, the compound was called inactive in experiment [2] and in experiment [3].
`CCCCCCOC(=O)CC(CC(=O)OCCCCCC)(OC(=O)CCC)C(=O)OCCCCCC`: the compound was called inactive in experiment [2] and in experiment [4].
As to `CC(C)CC(C)O` (stereo unspecified), the call in experiment [2], in experiment [3] and in experiment [4] was inactive.
Take `C=CN1CCCC1=O`: the compound was called inactive in experiment [2].
On to `OC(CCl)CCl`, for which the compound was called inactive in experiment [2], in experiment [3] and in experiment [4].
Take `NC(=O)N(O)[C@@H]1COc2cc(OCc3ccccc3)ccc21`: the compound was called inactive in experiment [2] and in experiment [4].
For the compound `OC(Cn1cncn1)(Cn1cncn1)c1ccc(F)cc1F`, the outcome in experiment [2] and in experiment [3] was inactive.
As to `COCc1nnc(-c2ccc[n+]([O-])c2)n1-c1c(Cl)c(Cl)cc2[nH]c(=O)c(=O)[nH]c12`, the compound was called inactive in experiment [2], in experiment [3] and in experiment [4].
As to `CCCc1ccccc1`, the outcome in experiment [2] and in experiment [4] was inactive.
In the case of `C[C@@H](Oc1ccc(CNC(=O)c2cccnc2Oc2ccc3c(c2)OCO3)c(F)c1)C(=O)O`, the compound was called inactive in experiment [2], in experiment [3] and in experiment [4].
As to `CCCCCCCC/C=C\CCCCCCCC(=O)OC[C@@H](O)[C@H]1OC[C@H](O)[C@H]1O`, the outcome in experiment [2] and in experiment [4] was inactive.
As to `c1ccc2ncccc2c1`, the compound was classed as inactive in experiment [2] and in experiment [3].
`CC(C)CCCCCCOC(=O)C1CCCCC1C(=O)OCCCCCCC(C)C` (stereo unspecified): the compound was classed as inactive in experiment [2] and in experiment [4].
`CCCOc1ccc(S(=O)(=O)N2CCN(CC)CC2)cc1-c1nc2c(CC)n(Cc3ccccn3)nc2c(=O)[nH]1`: the outcome in experiment [2], in experiment [3] and in experiment [4] was inactive.
`CCOc1ccc2[nH]cc(C(=O)NCc3ccccc3)c(=O)c2n1`: the compound was classed as inactive in experiment [2] and in experiment [4].
Take `O=S1(=O)CCCO1`: the compound was called inactive in experiment [2] and in experiment [4].
On to `O=C(O)[C@H](O)[C@@H](O)C(=O)O`, for which the compound was called inactive in experiment [2], in experiment [3] and in experiment [4].
Regarding `Cc1ccc(S(=O)(=O)NC(=O)NN2CCCCCC2)cc1`, the call in experiment [2] and in experiment [4] was inactive.
For the compound `OCCOCCOCCO`, the compound was called inactive in experiment [2] and in experiment [4].
As to `NC(N)=O`, the call in experiment [2] and in experiment [4] was inactive.
For the compound `Cn1c(=O)c2[nH]cnc2n(C)c1=O`, the compound was called inactive in experiment [2] and in experiment [3].
`CCCCN1C(=O)[C@@H]([C@H](O)C2CCCCC2)NC(=O)C12CCN(Cc1ccc(Oc3ccc(C(=O)O)cc3)cc1)CC2`: the result in experiment [2] and in experiment [4] was inactive.
With `CC[C@H](C)C(=O)O[C@H]1C[C@H](O)C=C2C=C[C@H](C)[C@H](CC[C@@H](O)C[C@@H](O)CC(=O)O)[C@H]21`, the compound was called inactive in experiment [2], in experiment [3] and in experiment [4].
Take `CCCCCCCC1CCC(=O)O1` (stereo unspecified): the result in experiment [2] and in experiment [4] was inactive.
In the case of `COc1cc2c(c(OC)c1OC)-c1ccc(OC)c(=O)cc1[C@@H](NC(C)=O)CC2`, the compound was called inactive in experiment [2], in experiment [3] and in experiment [4].
Regarding `CC(=O)c1ccccc1`, the compound was classed as inactive in experiment [2].
Turning to `NC(=O)NN=Cc1ccc([N+](=O)[O-])o1`, the result in experiment [2] and in experiment [4] was inactive.
`CCCCCCCCCCCCCCO`: the compound was called inactive in experiment [2] and in experiment [4].
In the case of `OC[C@H]1O[C@@](CO)(O[C@H]2O[C@H](CO)[C@@H](O)[C@H](O)[C@H]2O)[C@@H](O)[C@@H]1O`, the result in experiment [2] and in experiment [3] was inactive.
As to `O=C(O)c1cccc(C(=O)O)c1`, the outcome in experiment [2] and in experiment [3] was inactive.
As to `OCc1ccccc1`, the compound was classed as inactive in experiment [2] and in experiment [4].
